Laboratory results taken from PubChem BioAssay (NCI).
About 83,000 compounds went through this panel and 20% of them were active in at least one assay; those are over-represented in the sample as a whole.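 Activity criterion: percent growth below 10, measured after cells in 96-well plates were exposed to a single compound concentration for 48 hours.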 Activity calls are given as the source filed them.

These molecules were tested on MDA-MB-468 breast (assay: NCI-60 one-dose screen, 48 h (100 = growth as untreated, 0 = no growth, -100 = all killed)). Settings: 10 µM unless noted.

| Structure (SMILES) | growth |
| --- | --- |
| CC1Cc2c(ncnc2-n2cnc3ccccc32)N(C)c2ccccc21 (stereo not drawn) | 9.47% (active) |
| COc1cc2c(=O)n(CCCN(C)C)c3c4cc5c(cc4ccc3c2cc1OC)OCO5 | 57.7% (inactive) |
| O=C1C(c2c[nH]c3ccccc23)=C(c2coc3cc(Br)ccc23)C(=O)N1O | 91.6% (inactive) |
